PubChem BioAssay (EPA / NIEHS)
Inconclusive results are not listed. Activity calls are given as the source filed them. Rule for the calls: active = hit-call score of the fitted dose curve at least 0.9, where 1 is the maximum; inconclusive = response in the unintended direction; inactive = score below 0.9.

These molecules were tested against bovine Estrogen Receptor (ER), ESR1 (gene 407238) (UniProt P49884) (assay: NVS_NR_bER: NovaScreen (NVS) Nuclear Receptor Binding Assay for bovine Estrogen Receptor (ER) (AID 2283345);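 note: actives lower the bound radioligand count which means they displace the ER ligand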).
Sequence of bovine Estrogen Receptor (ER), ESR1 (gene 407238) (P49884 whole entry, looked up): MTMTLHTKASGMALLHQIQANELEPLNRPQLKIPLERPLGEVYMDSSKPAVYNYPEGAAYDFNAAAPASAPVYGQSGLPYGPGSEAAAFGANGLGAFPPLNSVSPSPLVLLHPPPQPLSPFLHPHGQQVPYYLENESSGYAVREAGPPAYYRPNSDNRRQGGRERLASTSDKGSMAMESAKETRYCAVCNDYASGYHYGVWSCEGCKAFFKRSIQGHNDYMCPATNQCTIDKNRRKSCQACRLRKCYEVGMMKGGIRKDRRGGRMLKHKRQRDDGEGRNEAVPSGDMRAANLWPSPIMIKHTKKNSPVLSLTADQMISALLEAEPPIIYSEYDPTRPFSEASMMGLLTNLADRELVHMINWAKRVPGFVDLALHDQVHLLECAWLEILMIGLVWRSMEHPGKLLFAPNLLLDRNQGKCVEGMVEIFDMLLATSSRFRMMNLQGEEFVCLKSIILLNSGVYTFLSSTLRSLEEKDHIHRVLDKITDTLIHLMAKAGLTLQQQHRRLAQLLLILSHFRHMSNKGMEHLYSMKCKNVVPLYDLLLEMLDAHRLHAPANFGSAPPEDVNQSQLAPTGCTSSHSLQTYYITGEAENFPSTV
Experimental: NVS_NR_bER is a biochemical, single-readout assay that uses extracted gene-proteins from Bovine uterine membranes in a tissue-based cell-free assay. Measurements were taken 18 hours after chemical dosing in a 96-well plate.NVS_NR_bER is one of one assay component(s) measured or calculated from the NVS_NR_bER assay. It is designed to make measurements of radioligand binding, a form of binding reporter, as detected with scintillation counting signals by Lysate-based radiodetection technology.Data from the assay component NVS_NR_bER was analyzed into 1 assay endpoint. This assay endpoint, NVS_NR_bER, was analyzed in the positive analysis fitting direction relative to DMSO as the negative control and baseline of activity. Using a type of binding reporter, loss-of-signal activity can be used to understand changes in the binding as they relate to the gene ESR1. Furthermore, this assay endpoint can be referred to as a primary readout, because the performed assay has only produced 1 assay endpoint. To generalize the intended target to other relatable targets, this assay endpoint is annotated to the nuclear receptor intended target family, where the subfamily is steroidal.
Binding assays used specific radioligands (tritiated, iodinated) with non-radioactive competitive displacement ligands in agonist or antagonist protocols (as indicated) and various reference compounds and inhibitors to titrate specific binding to receptors and transporters. Most enzyme assays (CYPs, kinases, phosphatases, proteases, HDACs) used recombinant protein and specific substrates (fluorescence mostly, some colorimetric and radioactive) and inhibitors, followed by a biochemical separation of substrate and product. All assays for the biochemical HTS were initially run in duplicate at a single concentration (10 uM for CYP450 assays and 25 uM for all others). […] Each assay was run with positive and negative controls, and concurrent controls on every plate. The follow-up (secondary) screen tested active chemical-pairs in concentration series, as well as a few additional assays not tested in the primary screen, some selected negative inactives, and several cases re-run in the concentration series for confirmatory purposes.
For `CCc1cc(Cc2cc(CC)c(N)c(CC)c2)cc(CC)c1N`, the outcome was “inactive”. `O=C1C=CC(=O)N1c1ccc(Cc2ccc(N3C(=O)C=CC3=O)cc2)cc1` was tested, and the outcome was “inactive”. For `CCN=c1cc2oc3cc(NCC)c(C)cc3c(-c3ccccc3C(=O)OCC)c-2cc1C`, the AC50 was 8.97 µM (active). With `O=C(c1ccccc1)c1ccc(O)cc1O` the AC50 was 8.41 µM (active). `CCCCCCCC/C=C\CCCCCCCC(=O)N(C)CC(=O)O` was tested, and the outcome was “inactive”. For `CCCCCCCCCCCCCC[P+](CCCC)(CCCC)CCCC`, the AC50 was 38.3 µM (active). For `CCCCCCCCCc1ccc(OCCO)cc1`, the outcome was “inactive”. In the case of `CC(C)(C)C(=O)C1C(=O)c2ccccc2C1=O`, the outcome is reported as “inactive”. `Cc1cc(O)c(C(C)(C)C)cc1C(C)(C)C` was tested, and the outcome was “inactive”. `CCC(Cc1c(I)cc(I)c(N)c1I)C(=O)O` (stereo not drawn) was tested, and the outcome was “inactive”. `CCCCCCCCn1sc(Cl)c(Cl)c1=O` was tested, and the AC50 was 12.7 µM (active). In the case of `CCCCCCCCCCCCC[N+](C)(C)Cc1ccccc1`, the outcome is reported as “inactive”. `C[C@]12CC[C@H]3C(=CCc4cc(O)ccc43)[C@@H]1CCC2=O` was tested, and the AC50 was 0.0129 µM (active).
